Assay results: PubChem BioAssay
This is one part of the list. Activity calls are given as the source filed them. Cut-off read from the data, not from the text of the source, unless noted: active = activity above about 50%; inactive = the rest.

Assays:
[1] = target: Tumor necrosis factor receptor superfamily member 10B (Homo sapiens) (UniProt O14763); assay: caspase-8 TRAIL sensitization, hit retest, confirmation, cell-based, NB7+caspase-8, with/without TRAIL, luminescence panel (AID 651596); details: NB7 neuroblastoma + caspase-8, TRAIL sensitization, luminescence viability, with TRAIL, mean of runs, at 10 µM, stronger effect = higher value
[2] = as above; details: NB7 neuroblastoma + caspase-8, without TRAIL, luminescence viability, without TRAIL, mean of runs, at 10 µM
[3] = target: Tumor necrosis factor receptor superfamily member 10B (Homo sapiens) (UniProt O14763); assay: TRAIL sensitizers in caspase-8 expressing neuroblastoma cells, dose response, NB7 cells plus caspase-8, luminescence, panel (AID 652002); details: NB7 neuroblastoma +caspase-8, TRAIL sensitization, luminescence viability, NB7+Caspase-8, with TRAIL, run 1; at 12.5 µM (top of the series)
[4] = target: Tumor necrosis factor receptor superfamily member 10B (Homo sapiens) (UniProt O14763); assay: as above; details: NB7 neuroblastoma +caspase-8, TRAIL sensitization, luminescence viability, NB7+Caspase-8, with TRAIL, run 2; at 12.5 µM (top of the series)
[5] = as above; details: NB7 neuroblastoma +caspase-8, no TRAIL, compound-alone cytotoxicity counter-screen, luminescence viability, NB7+Caspase-8, run 1; at 12.5 µM (top of the series) unless noted
[6] = as above; details: NB7 neuroblastoma +caspase-8, no TRAIL, compound-alone cytotoxicity counter-screen, luminescence viability, NB7+Caspase-8, run 2; at 12.5 µM (top of the series) unless noted
[7] = target: COP9 signalosome complex subunit 5 (Homo sapiens) (UniProt Q92905); assay: Csn5 deneddylation inhibitors, confirmation, biochemical, fluorescence polarization, single concentration, SCF-Nedd8OG substrate (AID 720654; in the data active = inhibition above about 50%;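 note: 0% = DMSO with enzyme and 100% = no enzyme wells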); details: Csn5 deneddylation of SCF-Nedd8OG, 90 min, at 16.6 µM, stronger effect = higher value
[8] = target: 72 kDa type IV collagenase (Homo sapiens) (UniProt P08253); assay: MMP-2 protease inhibition counter-screen, confirmation, counter-screen for CSN deneddylation inhibitor project, biochemical, fluorescence, single concentration (AID 720655;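 active = corrected plate-normalized z-score of 5 or more, or -5 or less, or inhibition of 15% or more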;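 note: plate controls were DMSO wells with enzyme for no effect and buffer wells lacking MMP-2 for full effect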); details: recombinant MMP-2, FRET substrate fluorescence, 60 min; at 16.6 µM
Prothrombin (Bos taurus) = Prothrombin (Bos taurus) (UniProt P00735); assay: bovine thrombin inhibition counter-screen, confirmation, counter-screen for CSN deneddylation inhibitor project, biochemical, fluorescence polarization, single concentration (AID 720656;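 active = inhibition at or above a set limit, with a fluorescence interference ratio between 0.5 and a set maximum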); details: bovine thrombin cleavage of Ub4-pepOG, at 16.6 µM, stronger effect = higher value
Prothrombin (Bos taurus), sequence (P00735 whole entry, looked up): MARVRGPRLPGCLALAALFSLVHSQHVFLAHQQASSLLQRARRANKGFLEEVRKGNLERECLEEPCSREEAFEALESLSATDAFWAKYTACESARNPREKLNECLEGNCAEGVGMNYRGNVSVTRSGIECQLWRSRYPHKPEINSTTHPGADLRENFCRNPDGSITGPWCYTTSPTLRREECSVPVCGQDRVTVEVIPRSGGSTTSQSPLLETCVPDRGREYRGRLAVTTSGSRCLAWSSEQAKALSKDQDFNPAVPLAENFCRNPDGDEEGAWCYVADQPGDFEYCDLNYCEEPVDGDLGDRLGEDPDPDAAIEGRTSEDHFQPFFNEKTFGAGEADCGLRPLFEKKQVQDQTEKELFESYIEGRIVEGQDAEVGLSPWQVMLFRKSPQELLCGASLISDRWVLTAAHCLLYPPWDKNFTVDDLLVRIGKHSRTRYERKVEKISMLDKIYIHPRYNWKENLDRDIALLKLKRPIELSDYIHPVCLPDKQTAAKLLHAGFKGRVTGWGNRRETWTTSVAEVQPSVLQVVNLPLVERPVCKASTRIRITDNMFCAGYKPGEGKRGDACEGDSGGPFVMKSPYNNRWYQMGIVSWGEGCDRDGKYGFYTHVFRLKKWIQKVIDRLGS

Tumor necrosis factor receptor superfamily member 10B (Homo sapiens), sequence (O14763 whole entry, looked up): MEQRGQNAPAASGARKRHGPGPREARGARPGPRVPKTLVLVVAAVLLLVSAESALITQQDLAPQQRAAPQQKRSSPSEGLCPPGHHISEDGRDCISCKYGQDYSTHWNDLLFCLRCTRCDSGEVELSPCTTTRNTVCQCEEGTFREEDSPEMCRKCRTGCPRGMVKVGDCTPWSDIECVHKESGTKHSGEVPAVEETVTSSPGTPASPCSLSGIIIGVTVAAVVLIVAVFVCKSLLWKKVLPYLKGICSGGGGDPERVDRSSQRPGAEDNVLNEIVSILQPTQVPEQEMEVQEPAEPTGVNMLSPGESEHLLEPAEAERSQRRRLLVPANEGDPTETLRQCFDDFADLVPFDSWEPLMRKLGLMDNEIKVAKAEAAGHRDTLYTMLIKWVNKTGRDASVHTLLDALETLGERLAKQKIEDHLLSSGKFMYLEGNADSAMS
COP9 signalosome complex subunit 5 (Homo sapiens), sequence (Q92905 whole entry, looked up, one chain of several): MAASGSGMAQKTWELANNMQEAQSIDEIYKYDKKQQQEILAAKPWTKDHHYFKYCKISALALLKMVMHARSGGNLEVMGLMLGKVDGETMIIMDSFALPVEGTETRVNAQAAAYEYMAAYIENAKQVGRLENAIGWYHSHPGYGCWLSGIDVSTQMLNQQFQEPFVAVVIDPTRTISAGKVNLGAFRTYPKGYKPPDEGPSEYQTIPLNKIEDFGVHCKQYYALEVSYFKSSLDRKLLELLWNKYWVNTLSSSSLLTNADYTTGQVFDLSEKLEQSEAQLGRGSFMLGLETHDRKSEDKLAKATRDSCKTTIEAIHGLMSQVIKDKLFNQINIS
72 kDa type IV collagenase (Homo sapiens), sequence (P08253 whole entry, looked up): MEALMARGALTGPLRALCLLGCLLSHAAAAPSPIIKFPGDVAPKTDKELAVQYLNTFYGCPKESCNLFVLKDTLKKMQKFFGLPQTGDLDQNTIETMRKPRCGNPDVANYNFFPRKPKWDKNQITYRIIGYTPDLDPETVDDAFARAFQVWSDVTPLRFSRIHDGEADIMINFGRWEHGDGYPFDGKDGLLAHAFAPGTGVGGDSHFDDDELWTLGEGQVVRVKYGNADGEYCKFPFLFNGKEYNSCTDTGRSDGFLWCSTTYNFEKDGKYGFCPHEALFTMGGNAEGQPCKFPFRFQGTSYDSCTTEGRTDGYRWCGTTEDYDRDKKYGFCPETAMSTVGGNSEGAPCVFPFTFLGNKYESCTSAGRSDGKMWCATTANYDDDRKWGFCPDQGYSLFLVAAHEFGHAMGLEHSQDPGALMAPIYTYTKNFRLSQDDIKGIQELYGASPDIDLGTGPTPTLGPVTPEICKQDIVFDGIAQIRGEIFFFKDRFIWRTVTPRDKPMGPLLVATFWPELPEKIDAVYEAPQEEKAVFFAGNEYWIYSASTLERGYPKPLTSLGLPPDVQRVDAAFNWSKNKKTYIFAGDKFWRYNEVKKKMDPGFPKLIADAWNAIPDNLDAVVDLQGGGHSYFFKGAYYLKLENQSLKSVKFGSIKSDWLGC

Row | SMILES | activity [1] | activity [2] | activity, % sensitization [3] | activity, % sensitization [4] | activity, % sensitization [5] | activity, % sensitization [6] | inhibition [7] | inhibition [8] | inhibition (Prothrombin (Bos taurus))
1 | COc1cccc(N/C=C/C(=O)c2ccc(Cl)cc2)c1 | 58% | 50% | 32% | 38.3% | 28.1% | 40.5% | – | – | –
2 | Cc1ccc(C(=O)O)cc1-c1ccc(/C=C2\SC(=O)N(CC(=O)Nc3ccc4c(c3)OCO4)C2=O)o1 | – | – | – | – | – | – | 155% (active) | -3.01% (inactive) | 7.47% (inactive)
3 | Cc1nc2cc(NC(=O)c3ccco3)ccc2n1C | 47.6% | 48% | 30.3% | 32.8% | -8.74% | 21.3% | – | – | –
4 | O=C(c1cnc(Cl)c(Cl)c1)N1CCN(S(=O)(=O)c2ccc3ccccc3c2)CC1 | 45.5% | 25.1% | -9.83% | -9.66% | 3.76% | -5.02% | – | – | –
5 | Cc1cc(N/N=C/c2ccccc2)nc(NCc2ccccc2)n1 | 53.9% | 41.1% | 30.4% | 39.6% | 5.63% | 26.4% | – | – | –
6 | CC(C)(C)C1C/C(=C/c2ccco2)C(=O)/C(=C/c2ccco2)C1 (stereo not given) | – | – | – | – | – | – | 71.5% (active) | 1.32% (inactive) | 10.1% (inactive)
7 | O=C1Cc2c(-c3ccccc3)cc(-c3cccc(Cl)c3)nc2-c2ccccc2N1 | 52.9% | 39.5% | -1.76% | -0.0597% | -14.1% | -20.4% | – | – | –
8 | CCOc1ccc(-c2nnc(-c3ccccc3)o2)cc1 | 56% | 47.3% | 39.4% | 39.8% | 11.9% | -2.15% | – | – | –
9 | O=C(Nc1cnc2ccccn2c1=O)c1ccc(Cl)cc1Cl | 56% | 52.5% | 15.5% | 2.31% | -7.49% | -6.53% | – | – | –
10 | COc1ccc(-c2noc(-c3ccc4c(c3)OCO4)n2)cc1 | – | 49.9% | – | – | – | – | – | – | –
11 | Cc1ccnc(NC(=O)Nc2ccc3c(c2)OCO3)c1 | 51% | 41% | 40.8% | 17% | 0.866% | -33.8% | – | – | –
12 | Cc1ccc(-c2nn(-c3ccccc3)cc2/C=C2\SC(=S)N(CCCCCC(=O)O)C2=O)o1 | – | – | – | – | – | – | – | -170% (active) | -24.4% (inactive)
13 | CCOC(=O)c1ccc(N/C=C/C(=O)c2ccco2)cc1 | 52.7% | 46.1% | 24.1% | 9.37% | 0.326% | 6.5% | – | – | –
14 | Cc1c(P(=S)(c2ccccc2)c2ccccc2)[n+]2ccccc2n1CCc1ccccc1 | 52% | 44.7% | 3.09% | 9.7% | 3.44% | 9.46% | – | – | –
15 | COc1ccccc1/C=C/C=N/n1c(-c2cc(-c3ccccc3)n[nH]2)n[nH]c1=S | 71.2% | 39.3% | -29.9% | -8.86% | 10.6% | -34.4% | – | – | –
16 | COc1ccc2[nH]c3c(C)c4cc[n+](C)cc4c(C)c3c2c1 | – | – | – | – | – | – | -33.2% (inactive) | -35.8% (active) | 12.2% (inactive)
17 | CS(=O)(=O)c1ccc2c(c1)SC1=NC(=O)/C(=C/c3ccco3)C(=N)N12 | – | – | – | – | – | – | 50% (inactive) | 4.65% (inactive) | 41.6% (active)
18 | COC(=O)CSc1nc2cc(C)ccc2cc1C#N | 63.1% | 53.9% | 45.7% | 53.4% | 15.2% | 24.1% | – | – | –

Row | SMILES | activity [1] | activity [2] | activity, % sensitization [3] | activity, % sensitization [4] | activity, % sensitization [5] | activity, % sensitization [6] | inhibition [7] | inhibition [8] | inhibition (Prothrombin (Bos taurus))
19 | COc1ccc(NS(=O)(=O)c2cccc(C(=O)N/N=C/c3c(F)c(F)c(F)c(F)c3F)c2)cc1 | 77.2% | 47.5% | 7.56% | 35.1% | -2.02% | 41.3% | – | – | –
20 | COc1cc(/C=C2/C(=O)NN(c3cccc(Cl)c3)C2=O)cc(Br)c1O | – | – | – | – | – | – | 27.3% (inactive) | -17.1% (inactive) | 36.3% (active)
21 | O=C(O)C(c1ccccc1)N1C(=O)/C(=C\c2ccc(-c3cccc(Cl)c3)o2)SC1=S (stereo not given) | – | – | – | – | – | – | 14.6% (inactive) | -20.6% (inactive) | 51.9% (active)
22 | Cc1cc2nc(-c3ccc(SCC(=O)Nc4nccs4)nc3)[nH]c2cc1C | 58% | 46.6% | 5.16% | 48.9% | -17.8% | 0.327% | – | – | –
23 | COc1ccc(-c2nc(-c3ccc(NC(=O)c4ccncc4)cc3)no2)cc1OC | 70.5% | 47.2% | -12.9% | -17.5% | 2.44% | -14.5% | – | – | –
24 | C=CCC1=C/C(=C\c2c(N)n3nc(CC(=O)N4CCOCC4)sc3nc2=O)C=C(OC)C1=O | – | – | – | – | – | – | 16.7% (inactive) | -4.68% (inactive) | 72.6% (active)
25 | COC(=O)c1ccc(/C=C/c2nc3ccccc3c(=O)[nH]2)cc1 | 60.9% | 52.2% | -15.3% | -22.1% | 2.64% | -17.7% | – | – | –
26 | Cc1ccc(NC(=O)c2cc3ccccc3o2)nc1 | 58.9% | 49.5% | 32.6% | 41.2% | 43% | 41.7% | – | – | –
27 | Cc1cc2nc3ccc(N(C)C)cc3nc2cc1N | 52.4% | 32.9% | 38.9% | 39.1% | 24.2% | 12.1% | – | – | –
28 | CC(C)(C)OC(=O)[C@H](Cc1ccccc1)NC(=O)c1[nH]cnc1C(=O)Nc1ccccc1F | 54.9% | 54.8% | 16.8% | -4.6% | 6.22% | 2.55% | – | – | –
29 | CC(C)C[C@H](NC(=O)c1nc[nH]c1C(=O)N[C@@H](CC(C)C)C(=O)OCc1ccccc1)C(=O)OCc1ccccc1 | 71.4% | 38.8% | -20.3% | 9.61% | 0.235% | -15.4% | – | – | –
30 | CC(C)Cc1nc2oc3c(Cl)ncnc3c2c2c1CCCC2 | 55.5% | 49.8% | -5.07% | -15% | -9.85% | -8.86% | – | – | –
31 | CC1(C)N=C(N)N=C(N)N1c1ccc(Oc2ccc(Cl)cc2)c(Cl)c1 | 57.3% | 51% | 50.2% | 62.6% | 60.3% | 68.3% [at 6.25 µM] | – | – | –
32 | CSc1nc(N)n2nc(-c3ccc(Cl)cc3)cc2n1 | 63.9% | 45.2% | -2.8% | -10.2% | 0.419% | -17.1% | – | – | –
33 | COc1ccc(/C(C)=N/Nc2nncc3ccccc23)cc1 | 59.6% | 49.8% | 19.4% | 54.6% | 27.1% | 10.8% | – | – | –
34 | COC(=O)c1ccc(/C=C(\C#N)c2ccccn2)cc1 | 51% | 40.8% | -7.25% | -19.4% | -8.36% | -11% | – | – | –
35 | CCN(CC)c1ccc(NC(=O)Nc2ccccc2)cc1 | 52% | 47% | 37.6% | 44.7% | 12% | 31.2% | – | – | –
